# High-throughput results as filed in PubChem.
# The list is not random: actives were taken first. Their share in the collection is about 4.3%.
# ADAM17 inh = ADAM17 inhibition, QFRET primary screen | inhibition, % at 6.95 µM | AID 720648 | recombinant ADAM17, EDANS/DABCYL FRET peptide cleavage | hit rate 0.83% among 370,000;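 active means inhibition above the mean of compounds lying between control limits plus 3 SD, set per campaign, cut at about 8.5% in these data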
# FAS-TE inh = inhibitors of human fatty acid synthase thioesterase domain; recombinant FAS-TE, OMFH fluorogenic substrate, fluorescence endpoint; P49327; hit rate 0.67% among 360,000; inhibition, % at 15 µM;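 active means compounds whose normalised, plate-corrected inhibition of enzyme fluorescence in the single-dose primary screen is 50% or more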
# NR3A LBD binder = NR3A (human) ligand-binding domain modulation. NR3A LBD differential scanning fluorimetry, Tm shift; 0% = protein alone, 100% = glycine-bound protein. AID 1259313. Tm shift relative to glycine control, % at 25 µM. hit rate 2.5% among 340,000;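 active means melting temperature shift of at least 10% of the positive control shift, at one fixed dose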
# sPLA2-III inh = Inhibits HGIII-sPLA2 liposome hydrolysis, primary screen; Q9NZ20; QFRET BODIPY PC-A2 liposome hydrolysis, fluorescence; inhibition, % at 12.2 µM; hit rate 0.56% among 370,000; AID 743126;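 active means inhibition above mean plus 3 SD of compounds lying within the high and low control bounds, cut at about 19% in these data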
# Target sequence (Q9NZ20 whole entry, looked up): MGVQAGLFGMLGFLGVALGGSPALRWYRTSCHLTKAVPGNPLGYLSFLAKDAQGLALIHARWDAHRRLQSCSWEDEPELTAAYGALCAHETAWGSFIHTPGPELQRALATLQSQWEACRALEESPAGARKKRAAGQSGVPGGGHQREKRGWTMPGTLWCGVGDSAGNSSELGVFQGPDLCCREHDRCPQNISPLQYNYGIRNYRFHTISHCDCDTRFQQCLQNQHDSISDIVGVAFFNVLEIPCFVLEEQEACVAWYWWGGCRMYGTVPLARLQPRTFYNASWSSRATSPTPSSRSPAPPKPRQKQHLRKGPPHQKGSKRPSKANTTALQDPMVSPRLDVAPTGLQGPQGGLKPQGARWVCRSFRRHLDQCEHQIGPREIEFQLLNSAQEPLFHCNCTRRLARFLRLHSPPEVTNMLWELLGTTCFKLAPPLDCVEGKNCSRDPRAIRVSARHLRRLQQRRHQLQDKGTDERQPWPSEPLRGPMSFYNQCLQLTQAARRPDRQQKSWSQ
# ADAM10 inh = ADAM10 inhibition, QFRET primary screen; recombinant ADAM10, EDANS/DABCYL FRET peptide cleavage, 3 h; inhibition, % at 7 µM; hit rate 0.62% among 370,000;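 active means inhibition above a per-campaign cutoff equal to the mean of compounds falling between control-based bounds plus 3 SD, cut at about 20% in these data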
# FAS-TE conf = confirmation of human fatty acid synthase thioesterase inhibitors; recombinant FAS-TE, OMFH fluorogenic substrate, fluorescence; shares compounds with FAS-TE inh; inhibition, % at 15 µM; hit rate 45% among 2,300;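 active means compounds inhibiting the enzyme by at least 50% at 15 µM in any one of the replicates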
# Numbers stand for hits; n = inactive; x = not tested or not shown.
SMILES,ADAM17 inh,FAS-TE inh,NR3A LBD binder,sPLA2-III inh,ADAM10 inh,FAS-TE conf
O=C(CSc1ccc([N+](=O)[O-])cn1)Nc1ccc2c(c1)OCCO2,n,85,n,n,n,88
CCOC(=O)[C@]12CCCCC/C=C\1N(CCc1ccc(Cl)cc1)C(=O)[C@H]2CC(=O)NCCCCc1ccccc1,n,x,x,n,n,x
O=C(COC(=O)c1cc([N+](=O)[O-])ccc1Cl)NCCc1ccccc1,n,76,n,n,n,83
CCCCCn1c(CN2CCN(c3cccc(Cl)c3)CC2)nc2c1c(=O)n(C)c(=O)n2C,n,79,n,n,n,35
O=S(=O)(c1ccc(F)cc1)N1CCC(c2nc3ccccc3o2)CC1,n,x,x,n,n,x
COc1cccc(NC(C)C(=O)Nc2cc([N+](=O)[O-])ccc2Cl)c1 (configuration not stated),n,55.7,n,n,n,58.3
COC(=O)[C@H]1C[C@@]2(c3ccccc3)c3ccccc3N[C@H]2N1,n,x,x,n,n,x
COc1ccccc1N1CC(C(=O)Nc2cc(C(F)(F)F)ccc2N2CCCC2)CC1=O (configuration not stated),n,62.9,n,n,n,65.2
CCCCCN(CCCCC)C(=O)C(CCC(=O)O)NC(=O)c1ccc(Cl)c(Cl)c1 (configuration not stated),n,72,n,n,n,74
COc1ccc([N+](=O)[O-])cc1NC(=O)C1(c2ccccc2)CCOCC1,n,50.7,n,n,n,52.6
Cc1nnc(NC(=O)c2ccc(N3CCCC3=O)cc2)s1,n,n,n,n,n,x
CN(Cc1ccccc1)C(=O)OCc1cn(Cc2ccccc2C(F)(F)F)nn1,n,x,x,n,n,x
O=C(OCc1cccc(Cl)c1)c1cc([N+](=O)[O-])ccc1N1CCOCC1,n,58.8,n,n,n,n
O=C(Cn1cc([N+](=O)[O-])ccc1=O)NCc1ccc(Cl)cc1Cl,n,56,n,n,n,55
O=C(COC(=O)c1cc([N+](=O)[O-])ccc1N1CCOCC1)NC1CCS(=O)(=O)C1 (configuration not stated),n,n,n,n,n,x
COc1ccc(Cl)cc1-c1cc(C(=O)NCc2ccc(C(F)(F)F)cc2)[nH]n1,n,56,x,n,n,55
C=CCn1c(=S)[nH]c2cc(C(=O)N3CCN(c4ccccc4OC)CC3)ccc2c1=O,n,54,n,n,n,58
O=C(COC(=O)c1cc(F)c(F)cc1Cl)NC1CCCCCC1,n,56,x,n,n,68
COc1ccc(COC(=O)c2cc([N+](=O)[O-])ccc2N2CCOCC2)cc1F,n,54.2,n,n,n,n
Cc1cccn2c(=O)c3cc(S(=O)(=O)c4ccc(Br)cc4)c(=N)n(C4CCCCC4)c3nc12,n,51,n,n,n,n
O=C1c2ccccc2S(=O)(=O)c2cc(C(=O)N3CCN(c4c(Cl)cncc4Cl)CC3)ccc21,n,62,n,n,n,n
Cc1nn(-c2ccccc2)c(N2CCCC2)c1/C=N/Nc1ccc(S(=O)(=O)Nc2ccccc2)cc1[N+](=O)[O-],n,53,n,n,n,n
O=C(c1ccncc1)c1ccc(NC(=O)c2cccs2)cc1,n,n,n,n,n,x
COc1ccc([N+](=O)[O-])cc1NC(=O)CC(c1ccccc1)c1ccccc1,n,61.8,n,n,n,54.2
COc1cccc(CNC(=O)COC(=O)c2cc([N+](=O)[O-])ccc2N2CCCC2)c1,n,81,n,n,n,85
SMILES,ADAM17 inh,FAS-TE inh,NR3A LBD binder,sPLA2-III inh,ADAM10 inh,FAS-TE conf
C[C@H](CO)N1C[C@H](C)[C@@H](CN(C)Cc2ccc(Cl)c(Cl)c2)Oc2c(NS(=O)(=O)c3ccc(F)cc3)cccc2C1=O,n,54.1,n,n,n,58.3
COC(=O)c1cccc(Cn2ccc3ccc(-c4ccc5ccn(C(=O)C6CC6)c5c4)cc32)c1,n,x,x,n,n,x
O=C(CCNc1ccc(Br)cc1)c1cccc([N+](=O)[O-])c1,n,64.5,n,n,n,53.4
Cc1ccc(S(=O)(=O)Nc2ccc3c(c2)C(=O)N([C@H](C)CO)C[C@H](C)[C@@H](CN(C)Cc2ccc(-c4ccccc4)cc2)O3)cc1,x,81.4,n,x,x,n
O=C1Nc2cc(Cl)c(Cl)cc2N(O)N1c1ccc(Cl)c(Cl)c1,n,62,n,n,n,67
C[C@H]1[C@@H](OC(=O)Nc2cc(Cl)ccc2Cl)CC[C@@]23CCCN2C(=O)CCC[C@@H]13,n,x,x,n,n,x
COc1cccc(C2=NN(C(=O)C3CC3)C(O)(C(F)(F)F)C2)c1 (configuration not stated),n,n,x,n,n,x
CC(=O)Nc1ccc(S(=O)(=O)Nc2ccccc2C(=O)N2CCCC2)cc1,n,n,n,n,n,x
Cc1ccc(C(=O)NC2CCCCN(Cc3cccc(F)c3)C2=O)cc1 (configuration not stated),n,x,x,n,n,x
O=C(NN=Cc1ccc(-c2ccccc2)cc1)c1cc(-c2ccc(Cl)cc2)n[nH]1,n,x,x,n,n,x
CC(C(=O)NCCC1=CCCCC1)c1ccc([N+](=O)[O-])cc1 (configuration not stated),n,69.6,n,n,n,68.9
c1cncc(CNc2nc(-c3cccnc3)nc3ccccc23)c1,n,n,n,n,n,x
Fc1ccc(NC2CCC23CCC(c2ccccc2)CC3)cc1C(F)(F)F (configuration not stated),n,x,x,n,n,x
O=c1c(S(=O)(=O)c2ccc(Cl)cc2)cn(Cc2cccc(F)c2)c2ccc(F)cc12,n,69.7,n,n,n,n
COc1ccc(-n2c(SCC(=O)Nc3ccc(S(=O)(=O)Nc4cc(C)nc(C)n4)cc3)nnc2-c2ccco2)cc1,n,x,x,n,n,x
O=C(NCCCc1ccccc1)OC1CCC12CCC(c1ccccc1)CC2 (configuration not stated),n,x,x,n,n,x
Cn1c(-c2cc3c(C(F)(F)F)nn(C)c3s2)n[nH]c1=S,n,n,n,n,n,x
COc1ccc(-n2c(SCC(=O)N/N=C(/C)c3cccc(O)c3)nc3ccccc3c2=O)cc1,n,x,x,n,n,x
CCCCOc1ccc(C(=O)NC2CCCCN(CCC)C2=O)cc1 (configuration not stated),n,x,x,n,n,x
COc1ccccc1OCc1ccc(C(=O)N2N=C(C(F)F)CC2(O)C(F)F)o1 (configuration not stated),n,n,n,n,n,x
COc1ccccc1NS(=O)(=O)c1ccc(N/N=C/c2c(C)nn(-c3ccccc3)c2N2CCCC2)c([N+](=O)[O-])c1,n,64,n,n,n,n
